Source: PubChem BioAssay
HT1080 IDH1KD tx: toxicity to HT-1080 IDH1 knockdown cells (counter line); HT-1080 IDH1 knockdown viability, ATP luminescence, 48 h; Potency, µM (series often up to 46.1 µM), without a hit: at the highest dose activity, negative = toxicity, most hits filed as cytotoxic; 360,000 tested, 2% active;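 also: 0% = DMSO wells and -100% = cell-free medium wells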
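IDH1KD HT-1080 cells, 750/well, RPMI + 5% FBS; compound pinned after 2 h settling; 48 h, 37 °C; CellTiter-Glo luminescence; % activity normalised to DMSO and no-cell wells; curves fitted, classed by r2 and efficacy.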
KB-3-1 cytotox: kills parental KB-3-1 adenocarcinoma cells. KB-3-1 viability, CellTiter-Glo ATP luminescence, 72 h. Potency, µM (doses to about 46.1 µM), most hits filed as cytotoxic. 400,000 tested, 1.4% active; also: % is scaled to controls: 0 for no effect and ±100 for the full control effect; nearly all actives have a fitted effect of over 60% in size
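Multi-concentration cytotoxicity screen in KB-3-1 cells grown in DMEM lacking phenol red with 10% FBS. After 72 h at 37 °C with compound, ATP-dependent luminescence was recorded.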
SW480 rerep: induces DNA re-replication in SW480 colon adenocarcinoma cells | Potency, µM (highest dose often 46.1 µM), inactives show at the top dose re-replication activation, most hits filed as activators | 340,000 tested, 1.8% active | SW480 DNA re-replication, Hoechst DNA content imaging, 48 h; also: % of control where 0% means no effect; nearly all actives have a fitted effect of over 55% in size
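Treated cells incubate 48 hr (37 C, 5% CO2), are stained 40 min with Hoechst, and nuclear fluorescence is enumerated; a rise in nuclei with high DNA signal marks re-replication.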
HT1080-NT tox: kills 2HG-producing HT-1080-NT fibrosarcoma cells | HT-1080-NT fibrosarcoma viability, CellTiter-Glo ATP luminescence, 48 h | Potency, µM (highest dose often 46.1 µM), without a hit: at the highest dose activity, negative = less viability, actives largely listed as cytotoxic | 360,000 tested, 1.6% active;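 also: NT is the 2HG producing partner of a matched IDH1 knockdown line; 0% = DMSO-treated cells and -100% = media-only wells without cells; nearly all actives have a fitted effect of over 55% in size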
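Read-out is CellTiter-Glo luminescence after 10 minutes at room temperature, following 48 hours' compound treatment of HT-1080-NT cells (750 cells/well, RPMI, 5% FBS, 37 degrees C).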
KB-V1 cytotox: KB-V1 MDR subline cytotoxicity | KB-V1 MDR cells viability, CellTiter-Glo, 72 h | Potency, µM (titrated, usually from 46.1 µM), most hits filed as cytotoxic | 400,000 tested, 3.4% active | AID 1347076; also: % is scaled to controls: 0 for no effect and ±100 for the full control effect; nearly all actives have a fitted effect of over 60% in size
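Luminescent ATP read-out (CellTiter-Glo, 10 min) measures survival of drug-selected KB-V1 MDR cells after 72 h, 37 degrees C compound exposure. Medium: phenol-red-free DMEM, 10% FBS. Values from fitted concentration-response curves.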
MCF10A rereplic: DNA re-replication induction in MCF 10a cells. MCF 10A DNA re-replication, Hoechst nuclear intensity, 48 h. Potency, µM (titrated, usually from 46.1 µM), inactives show at the highest dose activity, positive = re-replication, usual class: activators. 350,000 tested, 2.9% active. AID 624296; also: % of control where 0% means no effect; nearly all actives have a fitted effect of over 50% in size
An asterisk follows results filed as active; i = inactive; ? = inconclusive; · = not tested or not shown; [ ] = remark or other dose. Shown are actives, neighbours in structure and some others; about 8% of the full set was active somewhere. Calls follow the shape of the dose curve; as a rule, active = well fitted curve in the direction sought with a large enough effect; inconclusive = small, poorly fitted or top-dose-only effect, or another doubt; inactive = no such curve, though single readings can be large; an effect the other way counts as inactive or inconclusive. Potency is read from the fitted curve at half-maximal effect.

SMILES	HT1080 IDH1KD tx	KB-3-1 cytotox	SW480 rerep	HT1080-NT tox	KB-V1 cytotox	MCF10A rereplic
C=CCn1c(-c2cccn(Cc3ccc(Cl)cc3Cl)c2=O)n[nH]c1=S	?	?	20.1%	?	14.6µM*	0.1%
OC[C@@H]1CN(Cc2ccc(Cl)cc2)C[C@H](n2cnc3c(N4CCOCC4)ncnc32)O1	2.8%	i	·	?	i	·
COc1ccc(OC)c(-c2csc(NC(=O)Cn3[nH]c(=O)c4ccccc4c3=O)n2)c1	20.6µM*	i	8.2µM*	?	i	?
COc1cccc(CNS(=O)(=O)c2cn(C)cn2)c1	-2.6%	i	-2.7%	-3.5%	i	-2.9%
COc1ccc(C(=O)N2CCc3cc(OC)c(OC)cc3C2c2cccc([N+](=O)[O-])c2)cc1OC (stereo unspecified)	-19.3%	i	15.8%	-19.8%	i	19.2%
Cc1ccc(C)c(NC(=O)C(Sc2nc3ccc(C)cc3[nH]2)c2ccccc2)c1 (stereo unspecified)	?	i	?	?	i	20.6µM*
COc1ccc(S(=O)(=O)Nc2ccc3oc4c(c3c2)C(=O)CC(C)(C)C4)cc1	·	?	·	·	18.4µM*	·
Cc1ccc(-c2noc(CN3CCCCC3)n2)cc1	-0.8%	i	-26.3%	1.0%	i	-183.5%[0.0737 µM]
O=C(NCCc1nc2ccccc2[nH]1)c1ccc(F)cc1	-18.7%	?	3.2%	0.3%	11.6µM*	1.0%
CC1COc2ccccc2N1C(=O)c1ccc(Cl)cc1 (stereo unspecified)	5.9%	i	-2.7%	1.7%	i	2.1%
CCCCCCCCCCCC(=O)NC(C(=O)O)C(O)c1ccccc1 (stereo unspecified)	-14.5%	i	5.0%	-21.1%	i	?
COC(=O)N/N=C\c1ccccc1OC/C=C/c1ccccc1	?	i	16.4µM*	?	i	?
Cc1cccc(NS(=O)(=O)c2ccc3c(c2)CC(C)N3C(=O)C2CCC2)c1C (stereo unspecified)	·	23.1µM*	·	·	?	·
COc1cc(C2c3cc4c(cc3C(O)C3COCC23)OCO4)cc(OC)c1OC (stereo unspecified)	?	5.17µM*	13µM*	25.9µM*	?	?
CN(C)S(=O)(=O)c1ccc(NC(=O)Cn2ccsc2=N)cc1	0.3%	i	-3.2%	23.0%	i	2.5%
Cn1c(=O)c2ccccc2n(Cc2ccccc2F)c1=O	-12.0%	i	-3.7%	-22.1%	?	23.0%
O=C1NC(=O)/C(=C/c2cccc([N+](=O)[O-])c2)N1	-6.1%	?	2.8%	-7.8%	i	3.1%
FC(F)(F)c1cc(-c2ccc(Cl)cc2)nc(NCc2cccnc2)n1	4.5%	i	?	-4.5%	?	16.4µM*
CCn1c(=S)[nH]c2cc(S(=O)(=O)N3CCCCC3)ccc21	-18.9%	i	-7.8%	?	13µM*	-9.3%
COc1cc(-c2cc3nc(NCc4cccs4)ccn3n2)cc(OC)c1OC	?	i	·	?	?	·
O=C(Nc1ccccc1NC(=O)c1c(F)cccc1F)c1c(F)cccc1F	11.0%	i	5.1%	18.5%	i	-10.9%
COc1ccc(CN(C(=O)c2nsc(Cl)c2Cl)C(C(=O)NC2CCCC2)c2ccc(OC)cc2)cc1 (stereo unspecified)	5.3%	i	-5.2%	13.6%	i	-0.1%
COc1ccc(NC(=O)C(C)SCc2ccccc2)cc1OC (stereo unspecified)	9.7%	i	-82.2%	14.6%	23.1µM*	10.1%
CC(C)CCNC(=O)c1cnn2c(C(F)(F)F)cc(-c3ccco3)nc12	?	?	-0.3%	1.4%	11.2µM*	-10.0%
